Measurements taken from PubChem BioAssay (NCI).
About 83,000 compounds went through this panel and 20% of them were active in at least one assay; those are over-represented in the sample as a whole.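 For each line, cells grew in 96-well plates with the test compound present at a single concentration for 48 hours.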 Active and inactive are the calls of the source. How the source made its calls: active means growth percent below 10; inactive means the rest.

Assays:
Test in all cases: NCI-60 one-dose screen, 48 h (100 = growth as untreated, 0 = no growth, -100 = all killed)
Conditions in all cases: 10 µM
HCT-15 colon = system: HCT-15 colon
HT29 colon = system: HT29 colon
SNB-75 CNS = system: SNB-75 CNS
SNB-19 CNS = system: SNB-19 CNS
U251 CNS = system: U251 CNS
PC-3 prostate = system: PC-3 prostate
SK-MEL-5 melanoma = system: SK-MEL-5 melanoma
UACC-62 melanoma = system: UACC-62 melanoma
LOX IMVI melanoma = system: LOX IMVI melanoma
SK-MEL-28 melanoma = system: SK-MEL-28 melanoma

Measured: growth

C#CCNCCCN1C(=O)c2ccc3c4c(ccc(c24)C1=O)C(=O)N(CCCNCC#C)C3=O
active: HCT-15 colon -82.3% | HT29 colon -8.76% | SNB-75 CNS -98.7% | SNB-19 CNS -88.6% | U251 CNS -76.6% | PC-3 prostate -28% | SK-MEL-5 melanoma -98.7% | UACC-62 melanoma -75.8% | LOX IMVI melanoma -94.4% | SK-MEL-28 melanoma -81.8%

CCCCN(CCCC)c1ccc(C(=NC(C)CCCN(CC)CC)c2ccc(N(C)C)cc2)cc1 (stereo unspecified)
active: HCT-15 colon -79.8% | HT29 colon -71.9% | SNB-75 CNS -34% | SNB-19 CNS -23% | U251 CNS -79.9% | PC-3 prostate -42.4% | SK-MEL-5 melanoma -99.6% | UACC-62 melanoma -73.5%

CCOC(=O)c1ccc(N(C=O)CCC(=O)CCl)cc1
active: HT29 colon 1.42% | U251 CNS 4.55% | SK-MEL-5 melanoma 2.68% | LOX IMVI melanoma 3.93%
inactive: HCT-15 colon 17.8% | SNB-75 CNS 26.5% | SNB-19 CNS 59.4% | PC-3 prostate 26% | UACC-62 melanoma 13% | SK-MEL-28 melanoma 34%

CC1(C)Cc2c(cn(Cc3ccccc3)c2-c2ccccc2)-c2oncc21
inactive: HCT-15 colon 101% | HT29 colon 79.6% | SNB-75 CNS 103% | SNB-19 CNS 110% | U251 CNS 88.9% | PC-3 prostate 86.2% | SK-MEL-5 melanoma 83.5% | UACC-62 melanoma 86.7% | LOX IMVI melanoma 90.2%

CNC(=O)c1cc(Oc2ccc(NC(=O)Nc3ccc(Cl)c(C(C)(C)C)c3)c(F)c2)ccn1
inactive: HCT-15 colon 38.9% | HT29 colon 25.9% | SNB-75 CNS 104% | SNB-19 CNS 60% | U251 CNS 52% | PC-3 prostate 37.7% | UACC-62 melanoma 16% | LOX IMVI melanoma 16.6%
active: SK-MEL-5 melanoma -23.2%

COc1ccc(-c2nc(SCC(=O)c3ccc(Br)cc3)[nH]c(=O)c2C#N)cc1
inactive: HCT-15 colon 112% | HT29 colon 101% | SNB-75 CNS 103% | SNB-19 CNS 109% | U251 CNS 109% | PC-3 prostate 95.1% | SK-MEL-5 melanoma 110% | UACC-62 melanoma 104% | LOX IMVI melanoma 102%

Cc1ccccc1[P+](Cc1ccccc1)(c1ccccc1)c1ccccc1
inactive: HCT-15 colon 90.1% | SNB-19 CNS 24.7% | U251 CNS 12.1% | LOX IMVI melanoma 22.4%
active: HT29 colon 7.47% | SNB-75 CNS 6.56% | PC-3 prostate 9.34% | SK-MEL-5 melanoma -14% | UACC-62 melanoma 0.358%

O=C1/C(=C/c2ccc(O)cc2O)N=C2SCCCN12
inactive: HCT-15 colon 97.3% | HT29 colon 93.9% | SNB-75 CNS 96.2% | SNB-19 CNS 97% | U251 CNS 99.2% | PC-3 prostate 100% | SK-MEL-5 melanoma 99.7% | UACC-62 melanoma 97.4% | LOX IMVI melanoma 102%

O=C(NCCc1nccs1)c1cnc2c(S)cccc2c1
inactive: HCT-15 colon 17.6% | HT29 colon 20.4% | SNB-75 CNS 44.1% | SNB-19 CNS 28.5% | U251 CNS 12.8% | PC-3 prostate 34.2%
active: SK-MEL-5 melanoma -22.1% | UACC-62 melanoma -6.53% | LOX IMVI melanoma 2.38%

CC(=O)Nc1nc(C)c(C(=O)NNC=O)s1
inactive: HCT-15 colon 99.5% | HT29 colon 99.8% | SNB-75 CNS 94.8% | SNB-19 CNS 117% | U251 CNS 109% | PC-3 prostate 91.6% | SK-MEL-5 melanoma 104% | UACC-62 melanoma 97.1% | LOX IMVI melanoma 104% | SK-MEL-28 melanoma 104%

O=C(N/N=c1/ccoc2cccnc12)N1CCN(c2ncccn2)CC1
active: SK-MEL-5 melanoma -36.8% | UACC-62 melanoma 7.9%
inactive: HCT-15 colon 24.9% | HT29 colon 34.6% | SNB-75 CNS 70.7% | SNB-19 CNS 35% | U251 CNS 17.9% | PC-3 prostate 26.2%

C[N+]1=C(/C=C/c2ccc(I)cc2)C(C)(C)c2ccccc21
inactive: HCT-15 colon 86.6% | HT29 colon 97.2% | SNB-75 CNS 95.9% | SNB-19 CNS 96.7% | U251 CNS 40.6% | PC-3 prostate 87.3% | SK-MEL-5 melanoma 90.4% | UACC-62 melanoma 95.3% | LOX IMVI melanoma 38%

COc1ccc(C2CC(c3ccc(-c4ccccc4)cc3)=NN2c2ccc(S(N)(=O)=O)cc2)cc1 (stereo unspecified)
inactive: HCT-15 colon 45.6% | HT29 colon 48.6% | SNB-75 CNS 81.7% | SNB-19 CNS 65.2% | U251 CNS 66.8% | PC-3 prostate 19.7% | SK-MEL-5 melanoma 85.5% | UACC-62 melanoma 71.1% | LOX IMVI melanoma 50.3%

COc1ccc(CCc2nc3cc(-c4c(C)noc4C)ccc3n2CCN2CCOCC2)cc1
active: SK-MEL-5 melanoma -0.324%
inactive: HCT-15 colon 52.8% | HT29 colon 12.8% | SNB-75 CNS 27.8% | SNB-19 CNS 48.9% | U251 CNS 17% | PC-3 prostate 11.8% | UACC-62 melanoma 20% | LOX IMVI melanoma 50.2%

CCN(CC)c1ccc(/C=C/C2=[N+](C)c3ccccc3C2(C)C)c(C)c1
inactive: HCT-15 colon 10.5% | SNB-19 CNS 20.6%
active: HT29 colon 2.67% | SNB-75 CNS 7.22% | U251 CNS 7.12% | PC-3 prostate 7.18% | SK-MEL-5 melanoma -97.5% | UACC-62 melanoma -21.4% | LOX IMVI melanoma 3.02%

COc1ccc(S(=O)(=O)Nc2cc(/C=C\c3cc(OC)c(OC)c(OC)c3)ccc2OC)cc1
active: HCT-15 colon 7.86% | HT29 colon -13.4% | SNB-75 CNS -2.76% | U251 CNS 0.353% | PC-3 prostate -2.4% | SK-MEL-5 melanoma -20.1%
inactive: SNB-19 CNS 55.1% | UACC-62 melanoma 27.8% | LOX IMVI melanoma 19.3%

CCCCc1ccc(NC(=O)N(CCCl)N=O)cc1
inactive: HCT-15 colon 102% | HT29 colon 99.6% | SNB-75 CNS 90.4% | SNB-19 CNS 88.5% | U251 CNS 80.8% | PC-3 prostate 94% | SK-MEL-5 melanoma 97.9% | UACC-62 melanoma 86.2% | LOX IMVI melanoma 89.3%

N#CC1C=Cc2c(ccc3ccccc23)N1C(=O)c1ccccc1 (stereo unspecified)
active: HT29 colon 8.15%
inactive: HCT-15 colon 20.6% | SNB-75 CNS 22% | SNB-19 CNS 43.3% | U251 CNS 24% | PC-3 prostate 32.6% | SK-MEL-5 melanoma 12.7% | UACC-62 melanoma 37.7% | LOX IMVI melanoma 27.5%

COC(=O)[C@]12CC[C@@H](C)[C@H](C)[C@@H]1C1=CC[C@@H]3[C@@]4(C)C/C(=N\O)[C@H](O)[C@@]5(C)COC(=C45)C[C@@]3(C)[C@]1(C)CC2
active: HCT-15 colon -92.7% | HT29 colon -92.9% | SNB-75 CNS -87.8% | SNB-19 CNS -66.2% | U251 CNS -96.4% | PC-3 prostate -81.5% | SK-MEL-5 melanoma -97.7% | UACC-62 melanoma -57.6% | LOX IMVI melanoma -71.6%

CCOC(=O)c1c(Cl)c2c(n1Cc1cccc(OC)c1)-c1oncc1CC2
active: HT29 colon 7.37% | SNB-75 CNS -11.7%
inactive: HCT-15 colon 30.8% | SNB-19 CNS 34% | U251 CNS 26% | PC-3 prostate 31.7% | SK-MEL-5 melanoma 20.9% | UACC-62 melanoma 33.6% | LOX IMVI melanoma 38.3%

CCCOCC(O)CNCCN (stereo unspecified)
inactive: HCT-15 colon 98.2% | HT29 colon 102% | SNB-75 CNS 93.4% | SNB-19 CNS 102% | U251 CNS 95.5% | PC-3 prostate 83.4% | SK-MEL-5 melanoma 106% | UACC-62 melanoma 101% | LOX IMVI melanoma 104% | SK-MEL-28 melanoma 110%

C#CCNCCN1C(=O)c2ccc3c4c(ccc(c24)C1=O)C(=O)N(CCNCC#C)C3=O
inactive: HCT-15 colon 19.5% | SNB-75 CNS 75.4% | SNB-19 CNS 46% | U251 CNS 29.5% | PC-3 prostate 47.7% | UACC-62 melanoma 16.7%
active: HT29 colon 2.13% | SK-MEL-5 melanoma -81.3% | LOX IMVI melanoma -3.21%

O=C(Nc1ccc(CN2CCOCC2)cc1)c1ccc(-c2cc(Cl)ccc2Cl)o1
active: HT29 colon 2.85% | UACC-62 melanoma -56.1% | LOX IMVI melanoma 4.07%
inactive: HCT-15 colon 17% | SNB-75 CNS 48% | SNB-19 CNS 54.7% | U251 CNS 32.4% | PC-3 prostate 41.4% | SK-MEL-5 melanoma 37.1%

O=C1/C(=C/c2ccc(O)cc2)CSc2ccc(Cl)cc21
inactive: HCT-15 colon 53.9% | HT29 colon 69.3% | SNB-75 CNS 93.8% | SNB-19 CNS 88.4% | U251 CNS 74.8% | PC-3 prostate 58.9% | SK-MEL-5 melanoma 80.9% | UACC-62 melanoma 71.8% | LOX IMVI melanoma 49.3%

CCC(O)c1ccc(Br)cc1NC(=O)c1cccc(Cl)c1 (stereo unspecified)
inactive: HCT-15 colon 28.5% | HT29 colon 83.7% | SNB-75 CNS 38.8% | SNB-19 CNS 21.2% | U251 CNS 11.7% | PC-3 prostate 34.2% | SK-MEL-5 melanoma 10.7% | SK-MEL-28 melanoma 29.3%
active: UACC-62 melanoma -27.5% | LOX IMVI melanoma 0.289%

CCCCOCC(=O)NC(NP(=O)(N(C)C)N(C)C)C(Cl)(Cl)Cl (stereo unspecified)
inactive: HCT-15 colon 140% | HT29 colon 122% | SNB-75 CNS 106% | SNB-19 CNS 107% | U251 CNS 120% | PC-3 prostate 113% | SK-MEL-5 melanoma 118% | UACC-62 melanoma 103% | LOX IMVI melanoma 110%

Cn1c(N)c(N=Cc2ccccc2)c(=O)n(C)c1=O
inactive: HCT-15 colon 103% | HT29 colon 101% | SNB-75 CNS 91.4% | SNB-19 CNS 105% | U251 CNS 110% | PC-3 prostate 105% | SK-MEL-5 melanoma 108% | UACC-62 melanoma 115% | LOX IMVI melanoma 104%

CN1CCN(c2nc(-c3cccnc3)nc3sc4c(c23)CCCCCC4)CC1
inactive: HCT-15 colon 93.2% | HT29 colon 91.3% | SNB-75 CNS 67.4% | SNB-19 CNS 101% | U251 CNS 72.3% | PC-3 prostate 66.7% | SK-MEL-5 melanoma 87.9% | UACC-62 melanoma 103% | LOX IMVI melanoma 78.6% | SK-MEL-28 melanoma 99.7%
